Potency and affinity values are given separately.
System: Cryptococcus neoformans
Conditions: Concentration 20 uM; ASSAY_TEST Inhibition of Fungal Growth; detection method Resazurin; Absorption (OD600-OD570); plate type 384well; NBS; CORNING #3640

Structure (SMILES) | Inhibition
COc1ccc(C2OC3=Nc4cc(C)c(C)cc4NC3=C2O)cc1 (stereo unspecified) | -7.87%
O=C1COc2cccnc2N1 | -2.63%
Nc1nc(SCc2ccccc2)sc1C(=O)N1CCCCC1 | -7.01%
CS(=O)(=O)Oc1ccc(Br)c2cccnc12 | -11.45%
O=c1[nH]c2c(cnn2-c2ccc(Cl)cc2)c(=O)n1-c1cccc(Cl)c1 | -10.88%
Cc1ccc(Nc2nnc(S)s2)cc1F | 17.67%
CCSc1nc(C)c(C)c(O)n1 | -10.18%
COc1c(O)ccc2c1CN1CCc3cc4c(cc3C1C2)OCO4 (stereo unspecified) | -12.68%
Oc1ccccc1-n1c(-c2ccccc2)ccc1-c1ccccc1 | -2.48%
CC1=Nc2ccccc2/C1=C\c1c(C)[nH]c2ccccc12 | -2.97%
Oc1ccc2ccccc2c1/N=N/c1ccc(F)cc1 | -8.4%
O=P(O)(O)c1cc(-c2ccccc2)oc1-c1ccccc1 | -17.53%
Nc1ccn(C2OC(CCl)C(O)C2O)c(=O)n1 (stereo unspecified) | -4.88%
NC(S)=Nc1cccc(Cl)c1 | -2.86%
Cc1nc2[nH]c(=O)n(O)c(=O)c2s1 | -6.64%
N#CC1=C(Nc2ccccc2Cl)SC(c2ccccc2O)NC1=O (stereo unspecified) | -3.28%
Cc1nc(Nc2ccc(F)cc2)nc(Nc2ccc(F)cc2)c1[N+](=O)[O-] | 0.25%
c1ccc(-c2ccc(-c3nccc4ccccc34)[nH]2)cc1 | -7.81%
CC(=O)[C@H]1CC[C@H]2[C@@H]3CCC4=CC(=O)CC[C@]4(C)[C@@]3(F)[C@@H](O)C[C@]12C | -7.75%
COc1ccc2c(n1)Sc1nc3ccccc3nc1N2 | -8.75%
CCOC(=O)Nc1ccc2[nH]c(-c3cscn3)nc2c1 | -11.31%
